{
  "source": "PubChem BioAssay AID651821",
  "about": "(The Scripps Research Institute Molecular Screening Center, 2012)",
  "note": "Values joined by “and” are separate entries in the source; they are usually repeats but may differ in a detail not shown here. Identical values can stand only once. The campaign covered roughly 370,000 compounds. About 4,700 (1.3%) were called active.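 The calls were made as follows: active = inhibition above the plate cutoff, the mean of all test compounds on that plate plus 3 SD (cut at about 35% in these data); inactive = the rest.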 The full list was thinned out, with actives kept by preference. More than one record can exist for a structure, and the calls need not agree.",
  "data": [
    {"test": "small molecules binding CAG repeat RNA – biochemical, fluorescence, primary screen (AID 651821);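 also: 0% = DMSO alone and 100% = 100 µM mitoxantrone as full dye displacement; higher means more dye released from RNA so lower well fluorescence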", "settings": "r(CAG) RNA repeat, TO-PRO-1 dye displacement fluorescence; at 3 µM; stronger effect = higher value", "values": [
      {"smiles": "O=C1[C@@H](c2ccccc2)[C@@H](c2ccccc2)N1c1ccccc1", "inhibition": "2.62% (inactive)"},
      {"smiles": "COC(=O)[C@]12C[C@H](CC(=O)NCc3cccc(C(F)(F)F)c3)C(=O)N(Cc3ccc4c(c3)OCO4)C1=C[C@H](COCc1ccccc1)O[C@@H]2C", "inhibition": "7.43% (inactive)"},
      {"smiles": "CO/N=C(\\C(=O)N[C@@H]1C(=O)N2C(C(=O)O)=C(COC(C)=O)CS[C@H]12)c1csc(N)n1", "note": "(stereo in doubt)", "inhibition": "31% (inactive) and 22.6% (inactive) and 37.5% (active)"},
      {"smiles": "COc1ccc(-c2csc3ncnc(N4CCN(S(=O)(=O)c5cccc(F)c5)CC4)c23)cc1", "inhibition": "3.79% (inactive)"},
      {"smiles": "COc1ccc(CSc2nnc(-c3cccc(C)c3)n2C)cc1", "inhibition": "-0.02% (inactive)"},
      {"smiles": "O=C(COc1ccc([N+](=O)[O-])cc1)Nc1cccc(C(=O)Nc2ccccc2C(=O)O)c1", "inhibition": "77.5% (active)"},
      {"smiles": "COC(=O)Cc1csc(/N=C/c2c(O)n(-c3cccc(C(F)(F)F)c3)c(=O)c3ccccc23)n1", "inhibition": "-0.9% (inactive)"},
      {"smiles": "Cc1oc2c(F)c(F)c(F)c(F)c2c1S(=O)(=O)Nc1cccc(C(F)(F)F)c1", "inhibition": "53.7% (active)"},
      {"smiles": "Cc1cc(OCCCC(=O)Nc2cc(S(=O)(=O)N3CCOCC3)ccc2N2CCOCC2)ccc1Cl", "inhibition": "2.46% (inactive)"},
      {"smiles": "CCCC[C@H](C(=O)N(CC)c1ccccc1)[C@@H](O)c1ccc2ccccc2c1", "inhibition": "4.92% (inactive)"},
      {"smiles": "O=C(COC(=O)c1ccc(Oc2ccccc2)cc1)Nc1nnc(-c2ccccc2)o1", "inhibition": "39.7% (active)"},
      {"smiles": "O=C(CCCN1C(=O)c2cccc3cccc(c23)C1=O)N1CCN(Cc2ccc3c(c2)OCO3)CC1", "inhibition": "-5.35% (inactive)"},
      {"smiles": "O=C(Nc1ccc(S(=O)(=O)Nc2nccs2)cc1)c1cc(=O)[nH]c2ccccc12", "inhibition": "25.9% (inactive)"},
      {"smiles": "CC1CCN(c2ccc(C(=O)O)cc2NS(=O)(=O)c2ccc(Br)s2)CC1", "inhibition": "33% (inactive)"},
      {"smiles": "CC(C)CNC(=O)OCc1cn(Cc2ccc(F)cc2)nn1", "inhibition": "0.38% (inactive)"},
      {"smiles": "CSc1ccc(Oc2cccc3c2S(=O)(=O)N([C@H](C)c2ccccc2)C[C@@H](COCc2ccccc2)O3)cc1C", "inhibition": "5.63% (inactive)"},
      {"smiles": "O=C(O)c1ccc(NC(=O)c2ccc(COc3ccc(Cl)cc3)o2)cc1", "inhibition": "22.1% (inactive)"},
      {"smiles": "COCCCNC(=O)C[C@H]1C[C@@]2(C(=O)OC)C(=C[C@H](C(C)(C)C)O[C@@H]2C)N(Cc2ccc3c(c2)OCO3)C1=O", "inhibition": "-0.27% (inactive)"},
      {"smiles": "O=C(Nc1ccc2c(c1)CCC2)c1cccc(S(=O)(=O)N2CCN(c3ccc(F)cc3)CC2)c1", "inhibition": "13% (inactive)"},
      {"smiles": "O=C(c1cc(-c2ccco2)nc2ccccc12)N(Cc1nnc(-c2ccc(Cl)cc2)o1)C1CC1", "inhibition": "8.3% (inactive)"},
      {"smiles": "O=S(=O)(c1ccccc1)N1CCC(c2nc3ccccc3o2)CC1", "inhibition": "0.56% (inactive)"},
      {"smiles": "O=C(Nc1ccc(S(=O)(=O)N2CCOCC2)cc1)c1ccc2ncsc2c1", "inhibition": "5.29% (inactive)"},
      {"smiles": "Cc1ccc(N=C2NC(=O)/C(=C/C=C/c3ccco3)S2)cc1C", "inhibition": "58% (active)"},
      {"smiles": "COCCNC(=S)N(C)[C@H]1C[C@H]2c3[nH]c4ccccc4c3CCN2C[C@H]1[C@H](C)O", "inhibition": "0.81% (inactive)"},
      {"smiles": "Cc1cc(OC(C)C(=O)Nc2ccc(S(=O)(=O)Nc3onc(C)c3C)cc2)cc(C)c1Cl", "note": "(stereo not drawn)", "inhibition": "75.6% (active)"},
      {"smiles": "O=C(OC12CCCN(C1)/C(=C/c1cccnc1)C2)C1CCCC1", "note": "(stereo not drawn)", "inhibition": "-0.17% (inactive)"},
      {"smiles": "O=C(NN=Cc1ccco1)C(=O)Nc1ccc(Cl)c([N+](=O)[O-])c1", "inhibition": "6.16% (inactive)"},
      {"smiles": "COc1ccc(-c2cc(C(=O)NC(Cc3c[nH]c4ccccc34)C(=O)O)c(C)o2)cc1OC", "note": "(stereo not drawn)", "inhibition": "53.8% (active)"},
      {"smiles": "CCOc1ccccc1Nc1nnc(SCc2ccc(C(=O)OC)o2)s1", "inhibition": "0.96% (inactive)"},
      {"smiles": "Cc1ccc(-n2c(SCC(=O)Nc3ccc(S(=O)(=O)Nc4nccs4)cc3)nnc2-c2ccccn2)cc1", "inhibition": "69.8% (active)"},
      {"smiles": "C=CC1=CCN(S(=O)(=O)C(C)(C)C)[C@@H]1CCO", "inhibition": "8.95% (inactive)"},
      {"smiles": "CCOC(=O)c1csc(NC(=O)Nc2cccc(OC)c2)n1", "inhibition": "61.3% (active)"},
      {"smiles": "CCN(C(=O)[C@@H](C1CC1)[C@@H](O)c1ccc2ccccc2c1)c1ccccc1", "inhibition": "-1.86% (inactive)"},
      {"smiles": "COC(=O)[C@]12C[C@H](CC(=O)NCCC(C)C)C(=O)N(CCc3ccc(OC)c(OC)c3)C1=C[C@H](C(C)(C)C)O[C@@H]2C", "inhibition": "0.35% (inactive)"},
      {"smiles": "CC(=O)NC(c1ccccc1)c1nc(-c2cccc(C(C)C)c2)cs1", "note": "(stereo not drawn)", "inhibition": "0.86% (inactive)"},
      {"smiles": "CC(=O)N1C(=O)/C(=C2\\SC(=S)N(NC(=O)c3ccc(O)cc3)C2=O)c2ccccc21", "inhibition": "14% (inactive)"},
      {"smiles": "C/C(Cc1ccccc1)=N\\NC(=O)CNC(=O)c1cccc(Br)c1", "inhibition": "1.32% (inactive)"},
      {"smiles": "COc1cccc(CN(C)CC(=O)Nc2sc3c(c2C#N)CCC3)c1", "inhibition": "-1.59% (inactive)"},
      {"smiles": "CC(C)=CCCC1(C)C=Cc2c(ccc3c2[nH]c2cc(O)c(C)cc23)O1", "note": "(stereo not drawn)", "inhibition": "50.7% (active)"},
      {"smiles": "C=C(C)C#CC(Cc1ccccc1)N(CC1CC1)/C(N)=N/C(=O)OCc1ccccc1", "note": "(stereo not drawn)", "inhibition": "0.56% (inactive)"},
      {"smiles": "Cc1ccc(S(=O)(=O)NCCCn2ccnc2)cc1C(=O)NC(C)C", "inhibition": "-1.64% (inactive)"},
      {"smiles": "CCC(=O)Nc1ccc2c(c1)C(=O)N(C)[C@@H]1CC[C@@H](CC(=O)NCCc3ccccc3)O[C@H]1CO2", "inhibition": "0.85% (inactive)"},
      {"smiles": "CCCn1c(C)cc(-c2csc(NC(=O)CCc3nc4ccccc4c(=O)[nH]3)n2)c1C", "inhibition": "24.8% (inactive)"}
    ]}
  ]
}
